From PubChem
Pf apPOL block – Pf-apPOL DNA polymerase inhibition; Recombinant Pf-apPOL, molecular beacon fluorescence, 1.5 h; inhibition, % at 10 µM; hit rate 0.25% among 210,000
mHTT-CaM PPI inh – inhibitors of human mutant huntingtin-calmodulin interaction. P42858. AlphaScreen His-mHTT/GST-CaM binding, luminescence. inhibition, % at 15 µM. hit rate 3.6% among 190,000
Target sequence (P42858 whole entry, looked up, change not shown): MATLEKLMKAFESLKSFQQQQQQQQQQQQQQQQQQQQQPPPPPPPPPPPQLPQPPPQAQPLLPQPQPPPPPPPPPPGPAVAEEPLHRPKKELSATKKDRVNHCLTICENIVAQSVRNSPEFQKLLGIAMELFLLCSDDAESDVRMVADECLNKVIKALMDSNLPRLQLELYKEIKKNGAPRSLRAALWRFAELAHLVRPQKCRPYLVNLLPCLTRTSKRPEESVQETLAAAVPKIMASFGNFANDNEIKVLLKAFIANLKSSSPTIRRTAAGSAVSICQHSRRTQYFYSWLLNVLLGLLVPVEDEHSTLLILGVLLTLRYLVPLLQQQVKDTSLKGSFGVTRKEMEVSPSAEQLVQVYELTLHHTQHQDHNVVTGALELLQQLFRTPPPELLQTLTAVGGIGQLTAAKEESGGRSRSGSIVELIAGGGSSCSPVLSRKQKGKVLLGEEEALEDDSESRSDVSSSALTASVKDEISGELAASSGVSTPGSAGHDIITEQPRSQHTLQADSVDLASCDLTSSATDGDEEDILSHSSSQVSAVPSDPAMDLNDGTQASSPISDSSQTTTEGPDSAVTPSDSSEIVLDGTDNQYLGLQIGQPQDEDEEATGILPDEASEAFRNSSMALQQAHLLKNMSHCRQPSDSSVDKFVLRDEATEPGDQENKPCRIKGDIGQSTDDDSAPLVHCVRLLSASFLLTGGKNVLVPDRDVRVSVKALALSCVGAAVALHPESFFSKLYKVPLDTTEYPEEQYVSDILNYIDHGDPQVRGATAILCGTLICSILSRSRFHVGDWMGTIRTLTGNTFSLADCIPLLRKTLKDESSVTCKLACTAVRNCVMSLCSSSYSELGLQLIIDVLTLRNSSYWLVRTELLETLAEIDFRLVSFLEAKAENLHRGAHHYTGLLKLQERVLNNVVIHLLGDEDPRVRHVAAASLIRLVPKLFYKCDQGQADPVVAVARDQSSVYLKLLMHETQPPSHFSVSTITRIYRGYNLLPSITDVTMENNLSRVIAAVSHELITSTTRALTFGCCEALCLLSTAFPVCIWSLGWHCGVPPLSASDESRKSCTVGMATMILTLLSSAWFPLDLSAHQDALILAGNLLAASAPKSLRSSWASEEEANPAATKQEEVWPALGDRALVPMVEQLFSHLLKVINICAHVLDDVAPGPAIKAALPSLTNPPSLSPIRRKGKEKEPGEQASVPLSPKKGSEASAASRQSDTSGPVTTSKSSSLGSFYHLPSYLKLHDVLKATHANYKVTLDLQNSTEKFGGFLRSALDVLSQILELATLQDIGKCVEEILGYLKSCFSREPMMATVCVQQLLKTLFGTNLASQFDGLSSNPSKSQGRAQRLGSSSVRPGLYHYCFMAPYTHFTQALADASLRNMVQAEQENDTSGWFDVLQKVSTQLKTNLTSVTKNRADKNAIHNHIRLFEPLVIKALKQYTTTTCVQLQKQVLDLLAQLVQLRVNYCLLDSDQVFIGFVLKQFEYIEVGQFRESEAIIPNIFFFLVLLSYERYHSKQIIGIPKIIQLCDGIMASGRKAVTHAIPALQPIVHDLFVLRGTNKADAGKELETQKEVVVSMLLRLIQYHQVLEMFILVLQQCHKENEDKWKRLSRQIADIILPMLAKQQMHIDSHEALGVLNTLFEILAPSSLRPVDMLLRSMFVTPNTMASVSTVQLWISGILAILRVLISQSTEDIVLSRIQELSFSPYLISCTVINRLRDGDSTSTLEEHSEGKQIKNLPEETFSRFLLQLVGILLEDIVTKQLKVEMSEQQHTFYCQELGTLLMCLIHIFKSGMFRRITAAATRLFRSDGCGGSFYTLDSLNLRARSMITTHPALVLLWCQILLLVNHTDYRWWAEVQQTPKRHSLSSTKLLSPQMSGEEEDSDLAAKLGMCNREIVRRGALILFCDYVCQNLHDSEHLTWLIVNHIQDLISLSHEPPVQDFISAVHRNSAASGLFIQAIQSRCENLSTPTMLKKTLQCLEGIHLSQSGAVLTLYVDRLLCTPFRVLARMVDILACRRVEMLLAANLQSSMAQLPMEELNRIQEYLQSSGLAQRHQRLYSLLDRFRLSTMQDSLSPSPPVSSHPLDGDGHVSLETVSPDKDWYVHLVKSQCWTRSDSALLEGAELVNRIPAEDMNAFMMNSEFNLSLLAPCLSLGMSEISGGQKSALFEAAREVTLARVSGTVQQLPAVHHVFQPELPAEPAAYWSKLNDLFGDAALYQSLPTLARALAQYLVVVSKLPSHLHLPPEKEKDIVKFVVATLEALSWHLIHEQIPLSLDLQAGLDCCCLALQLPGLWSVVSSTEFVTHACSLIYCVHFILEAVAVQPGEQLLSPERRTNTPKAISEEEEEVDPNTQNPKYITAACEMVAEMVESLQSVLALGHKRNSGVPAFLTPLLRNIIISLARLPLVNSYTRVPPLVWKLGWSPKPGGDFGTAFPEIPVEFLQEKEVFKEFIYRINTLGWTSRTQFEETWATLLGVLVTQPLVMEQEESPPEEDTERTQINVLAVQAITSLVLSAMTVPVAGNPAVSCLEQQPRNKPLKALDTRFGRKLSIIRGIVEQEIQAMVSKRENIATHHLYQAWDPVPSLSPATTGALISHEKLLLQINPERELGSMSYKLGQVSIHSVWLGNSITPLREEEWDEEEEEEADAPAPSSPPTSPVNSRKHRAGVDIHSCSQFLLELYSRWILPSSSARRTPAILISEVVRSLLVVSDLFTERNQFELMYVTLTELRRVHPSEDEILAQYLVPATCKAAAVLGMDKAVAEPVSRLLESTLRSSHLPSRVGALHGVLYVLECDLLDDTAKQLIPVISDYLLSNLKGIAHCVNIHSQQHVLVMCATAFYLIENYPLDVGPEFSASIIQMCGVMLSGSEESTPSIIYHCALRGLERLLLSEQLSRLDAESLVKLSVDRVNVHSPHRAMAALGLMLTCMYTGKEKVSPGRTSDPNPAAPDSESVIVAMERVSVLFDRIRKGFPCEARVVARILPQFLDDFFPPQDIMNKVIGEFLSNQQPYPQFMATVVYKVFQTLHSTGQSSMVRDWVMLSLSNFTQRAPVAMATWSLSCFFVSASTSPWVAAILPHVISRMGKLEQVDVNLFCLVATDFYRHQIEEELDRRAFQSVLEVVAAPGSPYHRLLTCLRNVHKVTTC
Each line names hits and unclear results; the compound was inactive in the other large screens; ! = repeats disagree. An excerpt weighted towards active compounds, which were near 3.6% of everything screened. Rule as the data show it: active = inhibition above about 50%; inactive = the rest.

Cc1ccc(-c2csc(=Nc3ccc(F)cc3)n2CCO)cc1	mHTT-CaM PPI inh 63
CCCCOc1ccc(C(=O)N(c2ccc(C)c(Cl)c2)C2C=CS(=O)(=O)C2)cc1 (stereo unspecified)	mHTT-CaM PPI inh 64
Cc1cccc(NC(c2ccccc2F)c2ccc3cccnc3c2O)n1 (stereo unspecified)	mHTT-CaM PPI inh 99
Cc1[nH]nc(-c2ccc(O)c(C)c2O)c1Oc1ccc(F)cc1	mHTT-CaM PPI inh 55
CC1CCN(C(=O)c2ccc(SCc3cccnc3)c([N+](=O)[O-])c2)CC1	none
O=C(O)CN1C(=O)C(=O)C(=C(O)c2ccc(Cl)cc2)C1c1ccccc1[N+](=O)[O-] (stereo unspecified)	none
CC(=O)N1CCN(c2nc3c(s2)CC(C(=O)Nc2ccccc2)CC3)CC1 (stereo unspecified)	none
O=C(Nc1c2c(nn1-c1cccc(Cl)c1)CSC2)c1ccc(Br)o1	none
COc1ccc(S(=O)(=O)NCc2ccc(S(N)(=O)=O)cc2)cc1	none
O=[N+]([O-])c1cc2c(cc1C=Nc1ccc(O)c(-c3nc4ccccc4[nH]3)c1)OCO2	mHTT-CaM PPI inh 65.0
CC(=O)N1N=C(c2ccccc2)CC1c1ccccc1[N+](=O)[O-] (stereo unspecified)	none
Cc1nc2c(C(=O)NCCc3ccc(Cl)cc3)cnn2c(C)c1Cc1ccc(F)cc1	mHTT-CaM PPI inh 80.0
COc1cc(/C=C2/SC(c3ccc(C)cc3)=NC2=O)ccc1O	mHTT-CaM PPI inh 53.0
Cn1c(=O)c2c(nc(N3CCCCC3)n2CCCNC2=NCCCCC2)n(C)c1=O	none
Cc1ccccc1Nc1nccc(C2CCCN(C(=O)COc3ccc(F)cc3)C2)n1 (stereo unspecified)	mHTT-CaM PPI inh 90
COc1ccccc1C(=O)N1CCN=C1N1CCN(c2cccc(Cl)c2)CC1	none
CCN1CCC2(CC1)N=C(c1ccc3c(c1)OCO3)CC(c1cc(Cl)ccc1O)N2 (stereo unspecified)	none
Cc1oc(C2CCN(C(=O)c3cccc(C(F)(F)F)c3)CC2)nc1C(=O)N1CCCC1	none
CSc1nnc(Cc2nnc(SC)n2-c2ccccc2)n1-c1ccccc1	none
CC1(C)Cc2nc3sc(C(=O)O)c(N)c3cc2CS1	mHTT-CaM PPI inh 51.0
Cc1ccccc1-n1nc2c(c1NC(=O)c1cccc(C(F)(F)F)c1)CSC2	mHTT-CaM PPI inh 100
CCN1c2ccccc2-n2cccc2C12CCN(C(=O)Nc1ccccc1C)CC2	none
CC(C)CCNC(=O)C1(C)CCC(=O)N1CCCN1CCN(c2cccc(Cl)c2)CC1 (stereo unspecified)	none
O=C(NCCc1cccs1)c1cccc2[nH]cc(CN3CCOCC3)c12	none
COc1ccc(NC(=O)c2sc3nc4c(c(-c5ccc(C)o5)c3c2N)CCCC4)cc1	mHTT-CaM PPI inh 69
O=c1oc(-c2ccccc2Cl)nc2c1cnn2-c1ccccc1	mHTT-CaM PPI inh 90.0
O=C(Nc1ccc(F)c(Cl)c1)N1CCC(n2c(-c3ccco3)nc3cccnc32)C1 (stereo unspecified)	none
Cc1ccc(S(=O)(=O)NCCC2CCN(C(=O)c3ccccc3)CC2)cc1C	none
CC(C)c1nc(N2CCCC2=O)sc1C(=O)N1CCN(c2ccccc2F)CC1	mHTT-CaM PPI inh 55.0
CCCN1CCC(N2CCN(S(=O)(=O)c3ccc(OC)cc3)CC2)CC1	none
Nc1ccc(N)c2c1C(=O)c1c(N)ccc(N)c1C2=O	mHTT-CaM PPI inh 92
O=C1[C@@H]2OC[C@@H](O2)[C@@H]2[C@H]1[C@@H]1c3ccccc3C=CN1[C@H]2C(=O)C12CC3CC(CC(C3)C1)C2	none (no result: Pf apPOL block)
CNC(=O)N1CCC(n2c(C)nc(C(=O)NC3CCCCC3)c2C)CC1	none
O=C(Cc1nnc(-c2ccncc2)o1)NC1CCCCC1	none
CC1=NN(c2ccc(Cl)c(C(=O)O)c2)C(=O)/C1=C/c1ccc(Cl)cc1	none
COc1ccc(CC(=O)N2CCCC2c2ccccc2F)cc1 (stereo unspecified)	none
CN1C(=O)c2cccc(NC(=O)c3ccc(S(=O)(=O)N4CCOCC4)cc3)c2C1=O	none
COc1ccc(OC)c(C2C=C(Nc3ccccc3)C(=O)N2c2ccccc2)c1 (stereo unspecified)	none
COc1ccc(OC)c(NC(=O)c2cc(S(=O)(=O)NCCc3ccccc3)ccc2F)c1	mHTT-CaM PPI inh 80
O=C1CCCC(=O)N1c1ccc(N2CCC(O)(c3cccc(C(F)(F)F)c3)CC2)c([N+](=O)[O-])c1	mHTT-CaM PPI inh 93
Cc1nc(N2CCOCC2)c2c(C)c(C(=O)Nc3ccc([N+](=O)[O-])cc3C)sc2n1	mHTT-CaM PPI inh 52
CCn1cc2c3c(cccc31)CN(C(=O)Nc1ccc(OC)cc1OC)CC2	none
O=C(Cc1ccc(Cl)cc1)Nc1nnc(C2CC(=O)N(c3ccc(F)cc3)C2)o1 (stereo unspecified)	mHTT-CaM PPI inh 71
COc1cccc(-n2c(N3CCCC(C(=O)NCC(C)C)C3)nc3ccsc3c2=O)c1 (stereo unspecified)	none
Cc1ccc2c(c1)/C(=C/c1nc3ccccc3c(=O)n1-c1ccccc1[N+](=O)[O-])C(=O)N2	mHTT-CaM PPI inh 86
COc1ccc(CCC(=O)N2CCCC2c2ccc(F)cc2)cc1 (stereo unspecified)	none
CCCn1cnnc1C1CCN(CCc2ccccc2)CC1	none
O=[N+]([O-])c1c(Nc2ccccc2O)ncnc1Nc1ccccc1O	mHTT-CaM PPI inh 69
